Screening data as filed in PubChem BioAssay.
This is a sample that favours compounds with a hit; in the whole collection about 10% have one here.
KB-3-1 cytotox = qHTS assay for MDR1-selective chemotherapeutics: Primary screen using the parental adenocarcinoma cell KB-3-1; KB-3-1 viability, CellTiter-Glo ATP luminescence, 72 h; Potency, µM (highest dose often 46.1 µM), actives largely listed as cytotoxic; 400,000 compounds, 1.4% hits; AID 1347075, 2019; further: on the % scale 0 is the no-effect control and ±100 the full control effect; nearly all actives have a fitted effect of over 60% in size
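Parental KB-3-1 adenocarcinoma cells in phenol-red-free DMEM with 10% FBS were pin-treated with compounds at several concentrations, incubated 72 h at 37 °C, and viability read by CellTiter-Glo luminescence; concentration-effect curves were fitted after normalization.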
MCF10A rereplic = A quantitative high throughput screen for small molecules that induce DNA re-replication in MCF 10a normal breast cells; 350,000 compounds, 2.9% hits; MCF 10A DNA re-replication, Hoechst nuclear intensity, 48 h; Potency, µM (top dose mostly 46.1 µM), inactives show at the top dose activity, positive = re-replication, actives largely listed as activators; further: % of control where 0% means no effect; nearly all actives have a fitted effect of over 50% in size
SW480 rereplic = A quantitative high throughput screen for small molecules that induce DNA re-replication in SW480 colon adenocarcinoma cells; 340,000 compounds, 1.8% hits; SW480 DNA re-replication, Hoechst DNA content imaging, 48 h; Potency, µM (top dose mostly 46.1 µM), inactives show at the top dose re-replication activation, usual class: activators; further: % of control where 0% means no effect; nearly all actives have a fitted effect of over 55% in size
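Quantitative HTS format with DMSO vehicle controls; 48 hr drug incubation at 37 C, then 40 min Hoechst staining and scanning imager measurement at 405 nm excitation.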
KB-V1 cytotox = qHTS assay for MDR1-selective chemotherapeutics: Primary screen using the drug-selected MDR subline cells KB-V1 | KB-V1 MDR cells viability, CellTiter-Glo, 72 h | Potency, µM (series often up to 46.1 µM), most hits filed as cytotoxic | 400,000 compounds, 3.4% hits | AID 1347076, 2019; further: on the % scale 0 is the no-effect control and ±100 the full control effect; nearly all actives have a fitted effect of over 60% in size
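Following 72 h at 37 degrees C with compound, KB-V1 cell viability was read by CellTiter-Glo luminescence, medium being phenol-red-free DMEM plus 10% FBS; concentration-response parameters came from normalized, curve-fitted qHTS data.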
Gal4-VP16 FLuc = VP16 counterscreen qHTS for inhibitors of ROR gamma transcriptional activity; Potency, µM (top dose mostly 53.6 µM), for the others: at the highest dose activity, negative = inhibition, most hits filed as inhibitors; 310,000 compounds, 3.5% hits; AID 2546, 2010; Drosophila S2 Gal4-VP16 UAS-luciferase, luminescence, 20 h;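 further: Gal4-VP16 expression switched on by copper sulfate through the metallothionein promoter; on the % scale 0 is the no-effect control and ±100 the full control effect; nearly all actives have a fitted effect of over 50% in size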
RORg inh = qHTS for inhibitors of ROR gamma transcriptional activity | Nuclear receptor ROR-gamma (Mus musculus), P51450 | Drosophila S2 Gal4-RORgamma UAS-luciferase reporter, 20 h | Potency, µM (top dose mostly 53.6 µM), inactives show top-dose activity change, negative = inhibition, hits mostly inhibitors | 310,000 compounds, 5.4% hits; further: on the % scale 0 is the no-effect control and ±100 the full control effect; nearly all actives have a fitted effect of over 60% in size
Target sequence (P51450 whole entry, looked up, the tested form may be a part): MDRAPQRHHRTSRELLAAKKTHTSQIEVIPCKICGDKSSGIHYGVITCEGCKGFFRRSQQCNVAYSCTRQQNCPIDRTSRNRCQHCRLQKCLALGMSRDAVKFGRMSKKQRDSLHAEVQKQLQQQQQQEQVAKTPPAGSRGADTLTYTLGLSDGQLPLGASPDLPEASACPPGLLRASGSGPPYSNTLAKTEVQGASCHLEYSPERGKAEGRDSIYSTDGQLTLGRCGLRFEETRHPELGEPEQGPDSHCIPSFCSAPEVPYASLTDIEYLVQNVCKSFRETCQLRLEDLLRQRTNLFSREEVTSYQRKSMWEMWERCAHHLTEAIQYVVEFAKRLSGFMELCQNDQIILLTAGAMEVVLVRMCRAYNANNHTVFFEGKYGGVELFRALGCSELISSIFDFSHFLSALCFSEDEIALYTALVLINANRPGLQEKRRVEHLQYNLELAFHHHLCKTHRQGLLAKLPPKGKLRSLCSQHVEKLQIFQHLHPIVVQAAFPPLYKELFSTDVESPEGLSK
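Read-out: Photinus luciferase luminescence; inhibitors lower reporter signal. Insect Schneider cells with Gal4-ROR gamma fusion under metallothionein promoter, UAS reporter; 700 uM final copper sulfate induction, 20 hr, ambient temperature.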
* = called active by the depositor; i = inactive; u = inconclusive; x = no result given; [ ] = dose if it differs, or a comment. The call rests on the fitted dose curve; in most records, active means well fitted curve in the direction sought with a large enough effect; inconclusive means small, poorly fitted or top-dose-only effect, or another doubt; inactive means no such curve, though single readings can be large; an effect the other way counts as inactive or inconclusive. Potency means the concentration at half of the fitted maximal effect.

SMILES | KB-3-1 cytotox | MCF10A rereplic | SW480 rereplic | KB-V1 cytotox | Gal4-VP16 FLuc | RORg inh
COC(=O)[C@]12CCCCC=C1N(Cc1cccc3ccccc13)C(=O)[C@H](CC(=O)NCCC(C)C)C2 | u | x | x | 18.4µM* | x | x
CC(=O)Nc1c(Cl)c2c(c(Cl)c1Br)-c1ccc(Cl)cc1C2 | i | 5.7% | 1.8% | u | x | x
Cc1ccc(NC(=O)c2ccc(S(=O)(=O)N3CCC(C)CC3)cc2)cc1 | i | -0.6% | -0.2% | i | -25.5% | -24.5%
Cc1oc2c(CN3CCCCC3C)c(O)ccc2c(=O)c1-c1ccc(Br)cc1 (centres undefined) | i | -1.6% | -9.5% | u | -8.4% | 28.5%
Oc1ccc(Br)cc1-c1cc(-c2ccco2)[nH]n1 | u | -2.1% | 10.5% | u | 15.8µM* | 12.6µM*
CCCn1nc(NC(=O)COC)c2cc3cc(C)ccc3nc21 | i | 1.6% | -0.3% | i | 5.2% | -1.0%
CCC12CN3CC(C)(CN(C1)C3c1ccc(O)cc1O)C2=O (centres undefined) | i | x | x | i | x | x
O=C(Cc1ccccc1)NCCc1csc2nc(-c3ccc(Cl)cc3)nn12 | i | x | x | i | x | x
CC(C)C(=O)NC(c1ccco1)c1ccc2cccnc2c1O (centres undefined) | 4.11µM* | u | 3.66µM* | 4.61µM* | 5.01µM* | 2.82µM*
CCC(=O)N1CCc2cc(S(=O)(=O)NC(CC(C)C)C(=O)Nc3cc(C)ccc3OC)ccc21 (centres undefined) | i | x | x | i | x | x
C/C(=N\NC(=O)c1ccc(Br)cc1)c1cccc(NC(=O)c2cccnc2)c1 | i | -1.1% | -11.6% | i | 1.1%[10 µM] | 17.8µM*
CN1CCc2c(sc(NC(=O)c3ccc(S(=O)(=O)N4CCCC4)cc3)c2C(N)=O)C1 | i | 13.9% | 1.2% | i | -5.9% | -38.0%
Clc1ccc(-c2ccc(-c3nn4c(-c5ccco5)nnc4s3)o2)cc1 | i | u | 24.0% | i | x | x
Oc1cccc2ccc(/C=C/c3ccccc3Br)nc12 | u | u | 6.51µM* | u | 3.16µM* | 3.98µM*
C=CCOc1cccc(/C=C2\C(=O)N(Cc3ccc(C)cc3)C(C)=C2C(=O)OC)c1 | u | 16.4µM* | u | i | u | 1.7%
Cc1ccc(C(=O)NNC(=O)CCCN2C(=O)/C(=C/c3ccccc3Cl)SC2=S)cc1 | i | 22.0% | -161.7% | i | 3.16µM* | 2.82µM*
O=C(C=Cc1ccco1)c1cc(Cl)ccc1O | i | -2.5% | 16.5% | i | x | x
Cc1nn(CC(=O)Nc2cccc(C(F)(F)F)c2)c(=O)c2nn(-c3ccccc3)c(C)c12 | i | x | x | i | x | x
COc1ccc2c(-c3ccccc3)cc(SCC(=O)NC(N)=O)nc2c1 | i | 5.8µM* | -38.1% | i | -19.3% | 2.9%
CCOCCCNC(=O)CN1C(=O)/C(=C/c2ccccc2C)Sc2ccccc21 | u | -1.8% | u | i | 3.2%[10 µM] | 20.2%
CCc1ccc(-c2cc(C(=O)N3N=C(C(F)F)CC3(O)C(F)F)c3ccccc3n2)cc1 (centres undefined) | u | 9.2µM* | 8.7% | 18.4µM* | u | u
CCCCNc1nc(C)nc2c1nc(-c1ccccc1)n2CCCN(C)C | x | x | x | x | -2.7% | -0.3%
CC(=O)c1cccc(CN2CCC(CO)(CCCc3ccccc3)CC2)c1 | i | 11.7% | -3.3% | u | 5.8% | -2.2%
O=C(CNc1cccc2ccccc12)N/N=C/C(Br)=C/c1ccccc1 | u | -5.2% | u | u | -16.5% | -1.1%
CCC(C(=O)NCCc1ccccc1)n1nc(C)c2sc3ccccc3c2c1=O (centres undefined) | i | x | x | u | x | x
SMILES | KB-3-1 cytotox | MCF10A rereplic | SW480 rereplic | KB-V1 cytotox | Gal4-VP16 FLuc | RORg inh
CCOc1ccc(C(=O)c2cn(CC(=O)Nc3ccc(F)c(F)c3)c3cc4c(cc3c2=O)OCCO4)cc1 | i | x | x | i | x | x
COC(=O)C1=C(Nc2ccc(C)cc2)C=C(C)C(C(=O)OC)C1c1cccc(OC)c1 (centres undefined) | u | u | 23.1µM* | i | -14.7% | u
CC(C(=O)NCC(=O)Nc1ccc(F)c(F)c1F)N1CCN(Cc2ccc(C#N)cc2)CC1 (centres undefined) | i | 3.5% | 3.6% | 13µM* | x | x
C=CCC[C@H](Cc1ccc(F)cc1)C(=O)O[C@H](CNC(=O)[C@@H](CC=C)CC(=O)N(CCO)Cc1ccccc1)c1ccccc1 | i | 20.6µM* | u | i | x | x
CCOC(=O)c1c(-c2ccc(-c3ccccc3)cc2)csc1NC(=O)CNCCN(C)C | u | 17.4% | u | u | 1.58µM* | 0.631µM*
Cn1c(=O)c2cc(NC(=O)NCCc3ccccc3)ccc2n1Cc1ccc(F)cc1 | i | x | x | i | x | x
COc1ccc(S(=O)(=O)N2N=C(C)Oc3ccccc3C2=O)cc1 | 4.61µM* | 7.94µM* | 3.98µM* | 3.66µM* | -7.4% | -43.7%
CCN(CC(=O)Nc1ccc(NC(C)=O)cc1)C(=O)COc1ccc2ccccc2c1 | i | -1.1% | 0.4% | i | x | x
NN1C(=O)NC(c2ccccc2)(c2ccccc2)C1=O | i | 0.731µM* | 11.3% | i | -4.4% | -1.1%
CCOc1cccc2sc(NC(=O)CS(=O)(=O)c3ccc(C)cc3)nc12 | i | x | x | i | x | x
Cc1ccc2onc(CC(=O)Nc3ccc(C(C)C)cc3)c2c1 | i | x | x | i | x | x
CC(=O)N1N=C(c2cccc(NS(=O)(=O)c3ccc(C)cc3)c2)CC1c1ccco1 (centres undefined) | u | u | 16.4µM* | i | 1.1% | 27.6%
Cc1nnc(N/N=C/c2cc([N+](=O)[O-])c(N3CCC(C)CC3)cc2N2CCC(C)CC2)n1N | i | u | u | 23.1µM* | u | 15.8µM*
CCOc1ccc(Nc2ccnc3cc(Cl)ccc23)cc1 | u | 2.2% | u | i | -0.5% | 18.7%
